The text below walks through data of PubChem BioAssay (NCI).

About 83,000 compounds went through this panel and 20% of them were active in at least one assay; those are over-represented in the sample as a whole.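 Method: cells in 96-well plates; compound added at one concentration; 48 h incubation; percent growth measured; values under 10 scored active.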 Unmarked numbers belong to inactive results. Active and inactive are the calls of the source.

What all share (assay): NCI-60 one-dose screen, 48 h (100 = growth as untreated, 0 = no growth, -100 = all killed)
For assay [1], the system named is BT-549 breast. The following applies: 10 µM unless noted.
The subject of assay [2] is MDA-MB-435 melanoma. The following applies: 10 µM unless noted.
The subject of assay [3] is SW-620 colon. The settings on record: 10 µM unless noted.
Assay [4] has as its system MCF7 breast. The following applies: 10 µM.
Assay [5] deals with HCT-116 colon. The following applies: 10 µM unless noted.
The test system of assay [6] is HCC-2998 colon. The following applies: 10 µM unless noted.
The subject of assay [7] is KM12 colon. The following applies: 10 µM unless noted.

With `COc1cc(-c2c3c(c(Br)n2Cc2ccccc2)-c2nc(N)sc2CC3)cc(OC)c1OC`, the growth is 94.1% in assay [1]; 35.8% in assay [2]; 74.9% in assay [3]; 61.4% in assay [4]; 69.2% in assay [5]; 96.3% in assay [6]. In addition, the growth in assay [7] was 88.6%.

With `COc1ccccc1C(=O)O/N=C(\N)Cc1cccc2ccccc12`, the growth in assay [1] was 99.4%; in assay [2], 105%; in assay [3] it was 97.3%; in assay [4], 78.9%; in assay [5], 81.5%; in assay [6] it was 89.4%. Also, in assay [7], the growth is 87.9%.

Regarding `O=C(NN1C(=O)CSC1c1ccc(Cl)cc1)c1[nH]c2ccc(F)cc2c1-c1ccccc1` (stereo not given), the growth in assay [1] was 50.9%; in assay [2], 44.9%; in assay [3], 77.8%; in assay [4], 14.6%; in assay [5] it was 31.6%; in assay [6], 6.69% (active). Moreover, the growth in assay [7] was 44.8%.

For the compound `COc1cc(/C=C2\Oc3cc(OCCCN4CCCC4)ccc3C2=O)cc(OC)c1`, the growth in assay [1] was 78.3%; in assay [2], 78.9%; in assay [3] it was 5.52% (active); in assay [4], 4.85% (active); in assay [5], -67.3% (active); in assay [6] it was 75.7%. In assay [7], the growth was 26.3%.

`Cn1cc(-c2ccc3ncc(-c4ccc(CC(=O)Nc5cc(C(C)(C)C)no5)cc4)nc3c2)cn1`: the growth in assay [1] was 55.4%; in assay [2], 28.8%; in assay [3], 48.3%; in assay [4], 30.2%; in assay [5], 24.4%; in assay [6] it was 60.2%. For the same compound, the growth in assay [7] was 6.86% (active).

In the case of `Cc1cccc2c(=O)c3c(sc12)c(N1CCNCC1)nc1ccccc13`, the growth is 80% in assay [1]; 62.5% in assay [2]; 27.6% in assay [3]; 26.7% in assay [4]; 26.9% in assay [5]; 47.5% in assay [6]. The growth in assay [7] is 51.3%.

For `Cc1c(C(=O)OCCO)cc(-c2ccc(Cl)cc2)n1-c1ccc(Cl)cc1Cl`, the growth in assay [1] is 92.8%; in assay [2], 4.72% (active); in assay [3], 67.3%; in assay [4], 44.3%; in assay [5], 60.3%; in assay [6], 100%. For the same compound, the growth in assay [7] was 52.4%.

For the compound `CCOC(=O)c1cc2c(n1Cc1cc(OC)cc(OC)c1)-c1oncc1CCC2`, the growth in assay [1] is 25.2%; in assay [2], -24.9% (active); in assay [3], 24.7%; in assay [4], 12.5%; in assay [5], 15.1%; in assay [6], 19.3%. The growth in assay [7] is 19.1%.

For the compound `CCN1C(=O)N(CC)C2Nn3c(s/c(=C\c4ccccc4F)c3=O)=NC21` (stereo not given), the growth was 44.3% in assay [1]; -19.9% (active) in assay [2]; 38.4% in assay [3]; 33.1% in assay [4]; 17.5% in assay [5]; 36.1% in assay [6]. The growth in assay [7] is 28.5%.

`NC(=O)CSc1nc(-c2ccc(F)cc2)cc(-c2ccco2)n1`: the growth in assay [1] is 99.5%; in assay [2], 104%; in assay [3] it was 116%; in assay [4], 83.2%; in assay [5], 98%; in assay [6], 109%. Further, the growth in assay [7] was 106%.

As for `O=C(O)c1cn(C2CC2)c2cc(N3CCN(C(=O)C[n+]4ccccc4)CC3)c(F)cc2c1=O`, the growth in assay [1] is 102%; in assay [2] it was 99.9%; in assay [3] it was 105%; in assay [4], 101%; in assay [5] it was 99.3%; in assay [6], 106%. The growth in assay [7] is 103%.

`O=C(O)CCC(=O)c1ccc(C2CCCCCC2)cc1`: the growth in assay [1] is 94.9%; in assay [2] it was 105%; in assay [3], 107%; in assay [4] it was 96.6%; in assay [5] it was 98.5%; in assay [6], 108%. In addition, the growth in assay [7] is 105%.

Regarding `O=C(Nc1ccc(-c2nc3ccc(NC(=O)c4ccc(Cl)cc4)cc3[nH]2)cc1)c1ccc(Cl)cc1`, the growth is -5.61% (active) in assay [1]; -32.7% (active) in assay [2]; 18.4% in assay [3]; 14.4% in assay [4]; 0.708% (active) in assay [5]; -23% (active) in assay [6]. Moreover, the growth in assay [7] is 39.7%.

On to `COc1cc(NC(=O)CCSc2nc3ccccc3c(=O)n2CCc2ccccn2)cc(OC)c1OC`, for which the growth in assay [1] was 73.4%; in assay [2], 101%; in assay [3] it was 101%; in assay [4], 62.4%; in assay [5], 85.5%; in assay [6], 97.5%. For the same compound, the growth in assay [7] was 99.8%.

In the case of `Cn1nc(C(F)(F)F)c(-c2ccc(Cl)c(C(F)(F)F)c2)c1-c1ccc(OCc2ccc(Cl)cc2)cc1O`, the growth in assay [1] is 39.8%; in assay [2] it was 24.7%; in assay [3], 13.9%; in assay [4] it was 4.01% (active); in assay [5] it was -0.403% (active); in assay [6] it was 13.5%. Further, the growth in assay [7] was 8.83% (active).

As for `Nc1nc(Nc2cccc(F)c2)nc2ccccc12`, the growth is 75.7% in assay [1]; 18.6% in assay [2]; 35.1% in assay [3]; 41.5% in assay [4]; 23.1% in assay [5]; -59.9% (active) in assay [6]. In assay [7], the growth is 59.2%.

Take `Cc1nc(Nc2cn[nH]c2C(=O)Nc2ccc(CN3CCN(C)CC3)cc2)c2ccsc2n1`: the growth in assay [1] was 88.5%; in assay [2], 87.1%; in assay [3], 114%; in assay [4] it was 59.9%; in assay [5], 52.4%; in assay [6] it was 95.3%. Further, the growth in assay [7] is 27.4%.

For the compound `Clc1ccc(-c2nnc(COc3ccc(C4=NNC(c5ccco5)C4)cc3)o2)cc1` (stereo not given), the growth in assay [1] was 81.6%; in assay [2], 93.1%; in assay [3], 94.5%; in assay [4], 17.3%; in assay [5], 86.1%; in assay [6] it was 82.3%. Besides, the growth in assay [7] was 70.9%.

With `CSc1nc2c(c(=O)[nH]1)N=C1c3ccccc3C(=O)C1C(c1ccc(F)cc1)N2` (stereo not given), the growth in assay [1] was 97.2%; in assay [2] it was -2.38% (active); in assay [3], 54.5%; in assay [4] it was 40.4%; in assay [5], 48.4%; in assay [6] it was 64.9%. Further, the growth in assay [7] is 41.7%.

With `CC(=S)NC(=O)C(=O)/C=C1/NC(=O)C(=O)S1`, the growth in assay [1] was 106%; in assay [2] it was 106%; in assay [3], 106%; in assay [4], 104%; in assay [5], 114%; in assay [6], 108%. Besides, the growth in assay [7] is 107%.

For the compound `CCN(CCO)CCNc1ccc(C)c2sc3cc(Cl)ccc3c(=O)c12`, the growth is 69.6% in assay [1]; -68.6% (active) in assay [2]; -85% (active) in assay [3]; -83.1% (active) in assay [4]; -66.1% (active) in assay [5]; -96.8% (active) in assay [6]. The growth in assay [7] was 7.87% (active).

Take `O=C(/C=C/c1ccc(C(F)(F)F)cc1)c1ccc(Nc2nc(NCCO)nc(N3CCOCC3)n2)cc1`: the growth in assay [1] is 61%; in assay [2], 22.1%; in assay [3], -6.72% (active); in assay [4], 3.91% (active); in assay [5], -28.3% (active); in assay [6], 63.9%. Also, the growth in assay [7] was -32.2% (active).

As to `COc1ccccc1CNC(=O)C1c2ccccc2C(=O)N(CC(C)C)C1c1cccs1` (stereo not given), the growth in assay [1] was 78.9%; in assay [2] it was 71%; in assay [3], 78.6%; in assay [4] it was 66.4%; in assay [5] it was 59.9%; in assay [6] it was 48.3%. Moreover, the growth in assay [7] is 32.7%.

In the case of `COc1ccccc1N1CCN(C(CNS(=O)(=O)c2ccc(Cl)cc2)c2cccnc2)CC1` (stereo not given), the growth in assay [1] was 84.9%; in assay [2], 86.6%; in assay [3], 101%; in assay [4], 78.3%; in assay [5], 82.6%; in assay [6], 88%. Besides, the growth in assay [7] is 61.4%.

`Cn1c(/C=C(\C#N)c2ccccc2)nc2c(N3CCOCC3)nc(Cl)nc21`: the growth was -77.2% (active) in assay [1]; -84.7% (active) in assay [2]; -74.2% (active) in assay [3]; -57.7% (active) in assay [4]; -78.1% (active) in assay [5]; -17.2% (active) in assay [6]. The growth in assay [7] was -53% (active).

With `Nc1nc(-c2ccccc2Br)nn1-c1nc2ccccc2s1`, the growth in assay [1] was 100%; in assay [2], 95%; in assay [3] it was 104%; in assay [4], 78.4%; in assay [5] it was 103%; in assay [6], 110%. Also, the growth in assay [7] was 101%.

Consider `COc1nccc2cc3c(=O)n4c(cc5ccccc54)c(=O)n3c12`, for which the growth in assay [1] was 104%; in assay [2], 110%; in assay [3], 101%; in assay [4], 49.1%; in assay [5] it was 104%; in assay [6] it was 104%. Moreover, the growth in assay [7] was 103%.

Turning to `Cc1sc2ncnc(Sc3nc4ccccc4[nH]3)c2c1C`, the growth in assay [1] is 47.2%; in assay [2], -92.9% (active); in assay [3] it was -78.2% (active); in assay [4] it was -70.2% (active); in assay [5], -71.2% (active); in assay [6], -91.4% (active). The growth in assay [7] was -90.1% (active).

As for `COc1cc(CNC(=O)Cc2ccccc2)ccc1OCc1cn(-c2ccc(F)cc2)nn1`, the growth was 99.8% in assay [1]; 98.4% in assay [2]; 109% in assay [3]; 91.8% in assay [4]; 102% in assay [5]; 106% in assay [6]. The growth in assay [7] is 108%.

For the compound `COc1cccc2c(=O)c3c(sc12)c(NCCCNCCO)nc1ccccc13`, the growth was 84.8% in assay [1]; 15% in assay [2]; -73.9% (active) in assay [3]; -13.6% (active) in assay [4]; 31.5% in assay [5]; 37.9% in assay [6]. For the same compound, the growth in assay [7] was 31.3%.

In the case of `CN(C)/C=C1\SC(=Nc2ccc(Cl)cc2)NC1=O`, the growth in assay [1] was 104%; in assay [2] it was 104%; in assay [3] it was 99.9%; in assay [4], 91%; in assay [5], 104%; in assay [6], 104%. The growth in assay [7] is 106%.

For `CN=c1ccc2nc3ccc(N)cc3sc-2c1`, the growth in assay [1] is 52.4%; in assay [2], -62.6% (active); in assay [3], 10.8%; in assay [4] it was -12.7% (active); in assay [5], 6.01% (active); in assay [6], 49.8%. Besides, in assay [7], the growth was 27.9%.

With `COc1cc2nc(NC3CCCC3)nc(NC3CCN(C(C)C)CC3)c2cc1OC`, the growth in assay [1] was 76.7%; in assay [2], -34.3% (active); in assay [3], 59.2%; in assay [4], 39.8%; in assay [5], 66.5%; in assay [7] it was 79.2%.
